Measurements as given in PubChem BioAssay.
For some of these results: Entries with a potency or affinity are not part of this list. Activity calls are given as the source filed them. Unless noted, no rule for the calls is given here.

How the values were obtained:
[1] = antimalarial activity against Dd2 strain (AID 2302;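 active = growth inhibition above 50% at the single 2 µM test dose, taken to imply half-maximal potency below 2 µM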;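 also: 0% = DMSO untreated growth and 100% = chloroquine plus artemisinin killed control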); details: P. falciparum Dd2 in RBCs, LDH growth readout, 72 h; at 2 µM; stronger effect = higher value
[2] = HepG2 cytotoxicity, primary screen, cytotoxicity control for P. falciparum antimalarial project, cell-based, ATP luminescence (AID 2303;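 active = inhibition above 50%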;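 also: 0% = DMSO wells and 100% = digitonin-killed cells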); details: HepG2 viability, 24-48 h, at 10 µM, stronger effect = higher value
[3] = molecular target: L-lactate dehydrogenase (Plasmodium falciparum (isolate CDC / Honduras)) (UniProt Q27743); assay: PfLDH activity inhibition – cell lysate, 3D7 strain, counter-screen for P. falciparum growth inhibition project (AID 2304);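 also: 0% = vehicle and 100% = reference inhibitor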; details: P. falciparum 3D7 crude extract, LDH APAD/NBT absorbance; at 2 µM; stronger effect = higher value
Chain of L-lactate dehydrogenase (Plasmodium falciparum (isolate CDC / Honduras)) (Q27743 whole entry, looked up): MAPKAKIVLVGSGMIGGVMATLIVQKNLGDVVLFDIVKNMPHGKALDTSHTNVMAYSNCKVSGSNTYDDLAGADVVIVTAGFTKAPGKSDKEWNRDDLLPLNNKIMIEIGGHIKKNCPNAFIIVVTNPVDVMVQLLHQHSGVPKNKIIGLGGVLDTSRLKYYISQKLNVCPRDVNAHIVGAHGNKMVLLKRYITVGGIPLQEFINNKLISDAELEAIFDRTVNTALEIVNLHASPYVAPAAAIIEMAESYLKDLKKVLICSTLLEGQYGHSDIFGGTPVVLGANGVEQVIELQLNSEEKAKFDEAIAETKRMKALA

[4] = inhibition of 3D7 malaria parasite growth – strain 3D7 (AID 2306);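 also: 0% = DMSO wells and 100% = chloroquine plus artemisinin control wells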; details: P. falciparum 3D7 erythrocytic growth, LDH absorbance, 72 h; at 2 µM; stronger effect = higher value
[5] = molecular target: Calcium-dependent protein kinase 1 (Plasmodium falciparum (isolate 3D7)) (UniProt P62344); assay: PfCDPK1 kinase inhibitors, biochemical, TCAMS library (AID 1159585; cut-off not given, nearly all actives have IC50 up to about 0.98 µM;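 also: inhibitors leave more ATP so luminescence rises with inhibition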); details: recombinant PfCDPK1, Kinase-Glo ATP depletion luminescence
Chain of Calcium-dependent protein kinase 1 (Plasmodium falciparum (isolate 3D7)) (P62344 whole entry, looked up): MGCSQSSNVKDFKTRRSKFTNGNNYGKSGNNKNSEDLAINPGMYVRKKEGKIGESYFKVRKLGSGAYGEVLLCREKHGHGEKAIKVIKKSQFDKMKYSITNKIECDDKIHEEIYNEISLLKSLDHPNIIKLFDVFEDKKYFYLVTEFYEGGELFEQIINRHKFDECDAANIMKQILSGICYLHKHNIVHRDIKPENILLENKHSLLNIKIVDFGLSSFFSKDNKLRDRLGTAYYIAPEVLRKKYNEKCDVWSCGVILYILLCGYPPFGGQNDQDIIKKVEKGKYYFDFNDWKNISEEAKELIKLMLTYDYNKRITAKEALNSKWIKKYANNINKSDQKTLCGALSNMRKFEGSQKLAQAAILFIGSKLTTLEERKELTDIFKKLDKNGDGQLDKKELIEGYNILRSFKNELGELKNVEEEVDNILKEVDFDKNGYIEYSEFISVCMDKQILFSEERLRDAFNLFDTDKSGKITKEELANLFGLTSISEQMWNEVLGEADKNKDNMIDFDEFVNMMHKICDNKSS

[6] = molecular target: Plasmodium falciparum protein kinase 6 (PK6, PF3D7_1337100) (UniProt Q8IDW1); assay: PfPK6 kinase inhibitors, biochemical, TCAMS library (AID 1159586); details: recombinant PfPK6, Kinase-Glo ATP depletion luminescence
Chain of Plasmodium falciparum protein kinase 6 (PK6, PF3D7_1337100) (Q8IDW1 1-305): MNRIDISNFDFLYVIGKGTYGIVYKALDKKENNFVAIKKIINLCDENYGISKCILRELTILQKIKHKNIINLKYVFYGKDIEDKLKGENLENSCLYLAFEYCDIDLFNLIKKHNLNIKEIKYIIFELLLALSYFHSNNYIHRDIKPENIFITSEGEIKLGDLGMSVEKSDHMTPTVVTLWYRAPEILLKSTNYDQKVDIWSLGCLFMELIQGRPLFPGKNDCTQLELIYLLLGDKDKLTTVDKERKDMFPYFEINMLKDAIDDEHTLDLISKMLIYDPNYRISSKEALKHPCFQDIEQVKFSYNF

[7] = molecular target: Protein kinase 7 (PK7), Plasmodium falciparum 3D7 (PF3D7_0213400) (UniProt Q7YTF7); assay: inhibition of Plasmodium PK7 catalytic activity – biochemical, TCAMS antimalarial set, Kinase-Glo luminescence (AID 1159587); details: recombinant PfPK7, Kinase-Glo ATP depletion luminescence
Chain of Protein kinase 7 (PK7), Plasmodium falciparum 3D7 (PF3D7_0213400) (Q7YTF7 1-343): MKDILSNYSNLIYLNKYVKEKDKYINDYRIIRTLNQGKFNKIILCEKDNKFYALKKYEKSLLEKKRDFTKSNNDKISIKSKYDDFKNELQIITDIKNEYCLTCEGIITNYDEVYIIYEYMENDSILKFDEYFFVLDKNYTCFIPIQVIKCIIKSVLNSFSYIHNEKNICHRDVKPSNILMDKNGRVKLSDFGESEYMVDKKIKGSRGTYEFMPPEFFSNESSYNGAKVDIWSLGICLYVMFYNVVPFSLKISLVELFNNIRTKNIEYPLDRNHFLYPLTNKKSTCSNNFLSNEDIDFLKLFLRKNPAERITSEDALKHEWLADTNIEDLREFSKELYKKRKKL

[8] = molecular target: Calcium-dependent protein kinase 4 (Plasmodium falciparum (isolate 3D7)) (UniProt Q8IBS5); assay: PfCDPK4 kinase inhibitors, biochemical, TCAMS library (AID 1159588; cut-off not given, nearly all actives have IC50 up to about 0.91 µM); details: recombinant PfCDPK4, Kinase-Glo ATP depletion luminescence
Chain of Calcium-dependent protein kinase 4 (Plasmodium falciparum (isolate 3D7)) (Q8IBS5 whole entry, looked up): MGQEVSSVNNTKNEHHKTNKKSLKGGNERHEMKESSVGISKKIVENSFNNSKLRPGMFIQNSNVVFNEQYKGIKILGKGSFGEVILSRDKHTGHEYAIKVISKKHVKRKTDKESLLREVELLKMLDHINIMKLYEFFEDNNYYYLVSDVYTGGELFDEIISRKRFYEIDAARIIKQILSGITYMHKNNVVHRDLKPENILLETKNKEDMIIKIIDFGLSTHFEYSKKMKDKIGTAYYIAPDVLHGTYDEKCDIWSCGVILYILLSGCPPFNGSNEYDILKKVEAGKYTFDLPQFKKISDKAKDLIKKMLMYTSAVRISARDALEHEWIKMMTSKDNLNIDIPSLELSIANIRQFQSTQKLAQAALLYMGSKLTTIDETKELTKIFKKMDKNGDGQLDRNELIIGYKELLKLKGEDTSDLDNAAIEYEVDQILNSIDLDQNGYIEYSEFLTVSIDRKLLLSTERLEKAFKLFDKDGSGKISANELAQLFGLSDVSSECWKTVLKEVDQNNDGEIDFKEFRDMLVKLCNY

COc1ccc2nc(NC3=NC(c4ccccn4)(c4ccccn4)C(=O)N3C)[nH]c2c1
active: growth inhibition [1] 98% | inhibition [2] 65% | growth inhibition [4] 99%
inactive: inhibition [3] 1% | outcome [5] | outcome [6] | outcome [7] | outcome [8]

Clc1ccc(CNC2CCN(CC3CCCCC3)CC2)cc1
active: growth inhibition [4] 92%
inactive: growth inhibition [1] 15% | inhibition [2] 12% | inhibition [3] 5% | outcome [5] | outcome [6] | outcome [7] | outcome [8]

COc1ccc(OC)c(-c2ccc(O)c(CNCC(C)c3ccccc3)c2)c1 (stereo not given)
inactive: inhibition [2] 26% | inhibition [3] -2% | outcome [5] | outcome [6] | outcome [7] | outcome [8]
active: growth inhibition [1] 96% | growth inhibition [4] 98%

Cc1noc(-c2ccccc2)c1NC(=O)NC1CCN(CCCCCNC(=O)/C=C/c2ccc(Cl)c(Cl)c2)CC1
active: growth inhibition [4] 93%
inactive: growth inhibition [1] -3% | inhibition [2] -3% | inhibition [3] -3% | outcome [5] | outcome [6] | outcome [7] | outcome [8]

COC(=O)c1cccc(C#CCCOCCCCCCNC[C@H](O)c2cc(Cl)c(N)c(Cl)c2)c1
active: growth inhibition [1] 88% | growth inhibition [4] 97%
inactive: inhibition [2] 12% | inhibition [3] -3% | outcome [5] | outcome [6] | outcome [7] | outcome [8]

O=C(O)c1cc(OCC(O)COc2ccc(O)c(C(=O)O)c2)ccc1O
active: growth inhibition [4] 99%
inactive: growth inhibition [1] 6% | inhibition [2] 9% | inhibition [3] 5% | outcome [5] | outcome [6] | outcome [7] | outcome [8]

CCNc1cc(C(=O)N[C@@H](Cc2ccoc2)[C@H](O)CNC(C)CCCC(C)C)cc(N2CCCCS2(=O)=O)c1 (stereo not given in full)
inactive: inhibition [2] -2% | inhibition [3] 0% | outcome [5] | outcome [6] | outcome [7] | outcome [8]
active: growth inhibition [1] 68% | growth inhibition [4] 99%

C=CCOC(=O)N1CCC(CNCc2cccc(-c3ccc(-c4nc5c(C)cccc5[nH]4)cc3)c2)C1 (stereo not given)
inactive: inhibition [2] 24% | inhibition [3] 1% | outcome [5] | outcome [6] | outcome [7] | outcome [8]
active: growth inhibition [1] 82% | growth inhibition [4] 103%

N[C@@H](Cc1cc(I)c(Oc2ccc(O)c(C(=O)O)c2)c(I)c1)C(=O)O
active: inhibition [2] 57% | growth inhibition [4] 97%
inactive: growth inhibition [1] 21% | inhibition [3] -1% | outcome [5] | outcome [6] | outcome [7] | outcome [8]

c1ccc2[nH]c(-c3ccc(-c4ccc(CNCC5CCCO5)cc4)s3)nc2c1 (stereo not given)
inactive: inhibition [2] 27% | inhibition [3] 4% | outcome [5] | outcome [6] | outcome [7] | outcome [8]
active: growth inhibition [1] 87% | growth inhibition [4] 101%

CC(C)c1ccc(C2CCN(CCCCNC(=O)c3ccc(NC(=O)c4ccc(C(F)(F)F)cc4)cc3)CC2)c(O)c1
active: growth inhibition [1] 100% | growth inhibition [4] 99%
inactive: inhibition [2] 47% | inhibition [3] 7% | outcome [5] | outcome [6] | outcome [7] | outcome [8]

Cc1nn(-c2ccccc2)nc1C(=O)NC1CCN(CCNC(=O)c2ccc(Cl)c(Cl)c2)CC1
active: growth inhibition [4] 89%
inactive: growth inhibition [1] 5% | inhibition [2] 15% | inhibition [3] 0% | outcome [5] | outcome [6] | outcome [7] | outcome [8]

O=[N+]([O-])c1cccc(Nc2cncc(-c3ccc(CO)cc3)c2)c1
inactive: inhibition [2] 16% | inhibition [3] -5% | outcome [5] | outcome [6] | outcome [7] | outcome [8]
active: growth inhibition [1] 96% | growth inhibition [4] 85%

CN(C)CCCn1c(N)c(-c2nc3ccccc3[nH]2)c2nc(C#N)c(C#N)nc21
active: growth inhibition [1] 101% | inhibition [2] 100% | growth inhibition [4] 102%
inactive: inhibition [3] -1% | outcome [5] | outcome [6] | outcome [7] | outcome [8]

COc1ccc2ncc(Cl)c(CCN3CCC(NCc4ccc5c(n4)NC(=O)CS5)CC3)c2c1
inactive: growth inhibition [1] 34% | inhibition [2] 26% | inhibition [3] -2% | outcome [5] | outcome [6] | outcome [7] | outcome [8]
active: growth inhibition [4] 100%

CCCNCc1ccc(-c2ccc(CN(CCOC)C(=O)COc3ccccc3Cl)cc2)nc1
active: growth inhibition [4] 96%
inactive: growth inhibition [1] 29% | inhibition [2] -1% | inhibition [3] -2% | outcome [5] | outcome [6] | outcome [7] | outcome [8]

O=C(Nc1cccc(-c2cccc(-c3nc4ccccc4[nH]3)c2)c1)Nc1ccc(Cl)c(Cl)c1
inactive: inhibition [3] -3% | outcome [5] | outcome [6] | outcome [7] | outcome [8]
active: growth inhibition [1] 98% | inhibition [2] 78% | growth inhibition [4] 101%

CC(CN1CCN(C)CC1)C(=O)Nc1ccc(-c2cccc(-c3nc4ccc(F)cc4[nH]3)c2)cc1 (stereo not given)
active: growth inhibition [1] 99% | growth inhibition [4] 100%
inactive: inhibition [2] 8% | inhibition [3] 0% | outcome [5] | outcome [6] | outcome [7] | outcome [8]

Cc1cccc2[nH]c(-c3ccc(-c4cccc(NC(=O)Nc5ccc6c(c5)OCO6)c4)cc3)nc12
inactive: growth inhibition [1] 39% | inhibition [2] 28% | inhibition [3] -8% | outcome [5] | outcome [6] | outcome [7] | outcome [8]
active: growth inhibition [4] 100%

c1ccc(-c2ccc(CNCCCNc3nc4ccccc4[nH]3)cc2)cc1
active: growth inhibition [4] 95%
inactive: growth inhibition [1] 0% | inhibition [2] 20% | inhibition [3] -4% | outcome [5] | outcome [6] | outcome [7] | outcome [8]

CC(C)NCc1ccc(-c2ccc(NC(=O)c3cccc(Cl)c3)cc2)cc1
inactive: growth inhibition [1] 14% | inhibition [2] 36% | inhibition [3] -2% | outcome [5] | outcome [6] | outcome [7] | outcome [8]
active: growth inhibition [4] 100%

Cc1ccc(C(=O)Nc2ccc(Nc3ccnc4cc(-c5ccccn5)ccc34)cc2O)cc1
inactive: inhibition [3] 2% | outcome [5] | outcome [6] | outcome [7] | outcome [8]
active: growth inhibition [1] 100% | inhibition [2] 100% | growth inhibition [4] 100%

O=C(CSc1nc(-c2ccccc2Cl)ns1)Nc1ccc2c(c1)OCO2
inactive: inhibition [2] -8% | inhibition [3] -5% | outcome [5] | outcome [6] | outcome [7] | outcome [8]
active: growth inhibition [1] 77% | growth inhibition [4] 93%

O=C(Nc1cccc(-c2cccc(-c3nc4ccccc4[nH]3)c2)c1)Nc1ccc2c(c1)OCO2
active: growth inhibition [1] 57% | growth inhibition [4] 101%
inactive: inhibition [2] 25% | inhibition [3] -4% | outcome [5] | outcome [6] | outcome [7] | outcome [8]

c1ccc(C2CCC(N3CCC(N4CCCC4)CC3)CC2)cc1 (stereo not given)
inactive: growth inhibition [1] 46% | inhibition [2] 9% | inhibition [3] -2% | outcome [5] | outcome [6] | outcome [7] | outcome [8]
active: growth inhibition [4] 102%

COc1ccc(C=CC(=O)NC(=O)c2ccccc2OC(=O)c2ccccc2)cc1OC
inactive: inhibition [2] 12% | inhibition [3] 5% | outcome [5] | outcome [6] | outcome [7] | outcome [8]
active: growth inhibition [1] 90% | growth inhibition [4] 87%

COc1cccc2cc(C(=O)N[C@@H](CC(C)C)C(=O)N[C@H](/C=N/N3C(=O)CN(Cc4ccccc4)C3=O)CCc3ccccc3)oc12
active: growth inhibition [1] 52% | growth inhibition [4] 85%
inactive: inhibition [2] 14% | inhibition [3] -1% | outcome [5] | outcome [6] | outcome [7] | outcome [8]

COc1ccc(NC(=O)[C@H](CC(C)C)Nc2cc(C)nc(NCCc3ccccc3)n2)cc1
inactive: inhibition [2] 13% | inhibition [3] -2% | outcome [5] | outcome [6] | outcome [7] | outcome [8]
active: growth inhibition [1] 74% | growth inhibition [4] 101%

C=CCc1cc(Cc2cnc(N)nc2N)cc(CCC)c1O
inactive: growth inhibition [1] 2% | inhibition [3] -1% | outcome [5] | outcome [6] | outcome [7] | outcome [8]
active: inhibition [2] 54% | growth inhibition [4] 90%

CN(C)c1ccc(C=Cc2nc(=O)c3ccccc3o2)cc1
active: growth inhibition [1] 97% | growth inhibition [4] 96%
inactive: inhibition [2] 6% | inhibition [3] 0% | outcome [5] | outcome [6] | outcome [7] | outcome [8]

Nc1nc(-c2ccc3c(Nc4ccc(F)c(Cl)c4)ccnc3c2)cs1
active: growth inhibition [1] 88% | growth inhibition [4] 100%
inactive: inhibition [2] 13% | inhibition [3] 0% | outcome [5] | outcome [6] | outcome [7] | outcome [8]

O=C(NC1CC1)c1cnc(N2CCC(Oc3ccc(Cl)cc3)CC2)c(Cl)c1
inactive: inhibition [2] 12% | inhibition [3] -5% | outcome [5] | outcome [6] | outcome [7] | outcome [8]
active: growth inhibition [1] 75% | growth inhibition [4] 86%

Cc1cc(=O)c(-c2ccc(Oc3cccc(Cl)c3)cc2)c(C)[nH]1
inactive: inhibition [2] 23% | inhibition [3] 0% | outcome [5] | outcome [6] | outcome [7] | outcome [8]
active: growth inhibition [1] 89% | growth inhibition [4] 95%

Cc1nc(N)nc(N)c1CCCOc1ccccc1Cl
active: growth inhibition [4] 98%
inactive: growth inhibition [1] 5% | inhibition [2] 40% | inhibition [3] -1% | outcome [5] | outcome [6] | outcome [7] | outcome [8]

CN1CCC(c2c[nH]c3ccc(NC(=O)Nc4ccc(-c5ccncc5)c(Cl)c4Cl)cc23)CC1
active: growth inhibition [4] 102%
inactive: growth inhibition [1] 19% | inhibition [2] 27% | inhibition [3] -1% | outcome [5] | outcome [6] | outcome [7] | outcome [8]
